# Results: publication PMC11062922 (Nature Chemical Biology, 2023)
# Like-named read-outs stand apart in the source and are kept apart here.
# How the values were obtained:
# Parameters in all cases: species or system human, MV4-11 + K-562 + COLO205 + SK-N-BE2 + OVCAR-8
# ADRBK1 = conditions: read-out: apparent Kd, n = 1
# AKT2 = conditions: read-out: apparent Kd, n = 1
# EIF2AK1 = conditions: read-out: apparent Kd; compound concentrations:100 nM and 1000 nM (sheet 'Samples'); n = 1
# GSK3A = conditions: read-out: apparent Kd; compound concentrations:100 nM and 1000 nM (sheet 'Samples'); n = 1
# GSK3B = conditions: read-out: apparent Kd; compound concentrations:100 nM and 1000 nM (sheet 'Samples'); n = 1
# PIM2 = conditions: read-out: apparent Kd; compound concentrations:100 nM and 1000 nM (sheet 'Samples'); n = 1
# PRKAG1 = conditions: read-out: apparent Kd; compound concentrations:100 nM and 1000 nM (sheet 'Samples'); n = 1
# TAOK1 = conditions: read-out: apparent Kd; compound concentrations:100 nM and 1000 nM (sheet 'Samples'); n = 1
# AURKA = conditions: read-out: apparent Kd; compound concentrations:100 nM and 1000 nM (sheet 'Samples'); n = 1
# CDC42BPA = conditions: read-out: apparent Kd; compound concentrations:100 nM and 1000 nM (sheet 'Samples'); n = 1
# CDC42BPB = conditions: read-out: apparent Kd; compound concentrations:100 nM and 1000 nM (sheet 'Samples'); n = 1
# CDC42BPG = conditions: read-out: apparent Kd; compound concentrations:100 nM and 1000 nM (sheet 'Samples'); n = 1
# CDK6 = conditions: read-out: apparent Kd, n = 1
# CDKL5 = conditions: read-out: apparent Kd; compound concentrations:100 nM and 1000 nM (sheet 'Samples'); n = 1
# CHEK1 = conditions: read-out: apparent Kd; compound concentrations:100 nM and 1000 nM (sheet 'Samples'); n = 1
# CSNK1G1 = conditions: read-out: apparent Kd; compound concentrations:100 nM and 1000 nM (sheet 'Samples'); n = 1
# FN3KRP = conditions: read-out: apparent Kd; compound concentrations:100 nM and 1000 nM (sheet 'Samples'); n = 1
# MTHFD1 = conditions: read-out: apparent Kd; compound concentrations:100 nM and 1000 nM (sheet 'Samples'); n = 1
# NUAK1 = conditions: read-out: apparent Kd; compound concentrations:100 nM and 1000 nM (sheet 'Samples'); n = 1
# NUAK2 = conditions: read-out: apparent Kd; compound concentrations:100 nM and 1000 nM (sheet 'Samples'); n = 1
# PDXK = conditions: read-out: apparent Kd; compound concentrations:100 nM and 1000 nM (sheet 'Samples'); n = 1
# PKN1 = conditions: read-out: apparent Kd; compound concentrations:100 nM and 1000 nM (sheet 'Samples'); n = 1
# PKN2 = conditions: read-out: apparent Kd; compound concentrations:100 nM and 1000 nM (sheet 'Samples'); n = 1
# PRKAA1 = conditions: read-out: apparent Kd; compound concentrations:100 nM and 1000 nM (sheet 'Samples'); n = 1
# PRKACA = conditions: read-out: apparent Kd; compound concentrations: 100 nM and 1000 nM (sheet 'Samples'), CATDS: 9.7859849759824202E-2; n = 1
# PRKACB = conditions: read-out: apparent Kd; compound concentrations:100 nM and 1000 nM (sheet 'Samples'); n = 1
# PRKAG2 = conditions: read-out: apparent Kd; compound concentrations:100 nM and 1000 nM (sheet 'Samples'); n = 1
# PRKCA = conditions: read-out: apparent Kd; compound concentrations:100 nM and 1000 nM (sheet 'Samples'); n = 1
# PRKCB = conditions: read-out: apparent Kd; compound concentrations:100 nM and 1000 nM (sheet 'Samples'); n = 1
# PRKCD = conditions: read-out: apparent Kd; compound concentrations:100 nM and 1000 nM (sheet 'Samples'); n = 1
# PRKCQ = conditions: read-out: apparent Kd; compound concentrations:100 nM and 1000 nM (sheet 'Samples'); n = 1
# PRKG1 = conditions: read-out: apparent Kd; compound concentrations:100 nM and 1000 nM (sheet 'Samples'); n = 1
# PRKX;PRKY = conditions: read-out: apparent Kd; compound concentrations:100 nM and 1000 nM (sheet 'Samples'); n = 1
# ROCK1 = conditions: read-out: apparent Kd; compound concentrations:100 nM and 1000 nM (sheet 'Samples'); n = 1
# ROCK2 = conditions: read-out: apparent Kd; compound concentrations:100 nM and 1000 nM (sheet 'Samples'); n = 1
# RPS6KA5 = conditions: read-out: apparent Kd; compound concentrations:100 nM and 1000 nM (sheet 'Samples'); n = 1
# RPS6KB1 = conditions: read-out: apparent Kd; compound concentrations:100 nM and 1000 nM (sheet 'Samples'); n = 1
# CSNK1D = conditions: read-out: apparent Kd; compound concentrations: 100 nM and 1000 nM (sheet 'Samples'), CATDS: 0.10143186295273; n = 1
# CSNK1E = conditions: read-out: apparent Kd; compound concentrations: 100 nM and 1000 nM (sheet 'Samples'), CATDS: 9.8095690794025595E-2; n = 1
# MAPK14 = conditions: read-out: apparent Kd, n = 1
# PKN3 = conditions: read-out: apparent Kd; compound concentrations: 100 nM and 1000 nM (sheet 'Samples'), CATDS: 0.541648596841942; n = 1
# RIPK2 = conditions: read-out: apparent Kd; compound concentrations: 100 nM and 1000 nM (sheet 'Samples'), CATDS: 0.18182932832718701; n = 1
# TESK2 = conditions: read-out: apparent Kd; compound concentrations: 100 nM and 1000 nM (sheet 'Samples'), CATDS: 8.5548681543300906E-2; n = 1
# TNIK = conditions: read-out: apparent Kd; compound concentrations: 100 nM and 1000 nM (sheet 'Samples'), CATDS: 8.6694751539446793E-2; n = 1
# AKT1 = conditions: read-out: apparent Kd; compound concentrations: 100 nM and 1000 nM (sheet 'Samples'), CATDS: 9.2646573747736397E-2; n = 1
# AKT3 = conditions: read-out: apparent Kd; compound concentrations: 100 nM and 1000 nM (sheet 'Samples'), CATDS: 9.8238280231453798E-2; n = 1
# MAP2K1 = conditions: read-out: apparent Kd; compound concentrations: 100 nM and 1000 nM (sheet 'Samples'), CATDS: 9.2730141301733807E-2; n = 1
# MAP2K2 = conditions: read-out: apparent Kd, n = 1
# MAP4K3 = conditions: read-out: apparent Kd; compound concentrations: 100 nM and 1000 nM (sheet 'Samples'), CATDS: 0.10467989294056; n = 1
# NQO1 = conditions: read-out: apparent Kd; compound concentrations: 100 nM and 1000 nM (sheet 'Samples'), CATDS: 0.121643058614981; n = 1
# RIOK2 = conditions: read-out: apparent Kd; compound concentrations: 100 nM and 1000 nM (sheet 'Samples'), CATDS: 0.103588865131405; n = 1
# TP53RK = conditions: read-out: apparent Kd, n = 1
# ADK = conditions: read-out: apparent Kd, n = 1
# COX5A = conditions: read-out: apparent Kd; compound concentrations: 100 nM and 1000 nM (sheet 'Samples'), CATDS: 0.48232246819666902; n = 1
# CDK4 = conditions: read-out: apparent Kd; compound concentrations:100 nM and 1000 nM (sheet 'Samples'); n = 1
# MAPKAPK2 = conditions: read-out: apparent Kd; compound concentrations:100 nM and 1000 nM (sheet 'Samples'); n = 1
# NQO2 = conditions: read-out: apparent Kd; compound concentrations:100 nM and 1000 nM (sheet 'Samples'); n = 1
# PRKCZ = conditions: read-out: apparent Kd; compound concentrations:100 nM and 1000 nM (sheet 'Samples'); n = 1
# [1] = compound concentrations:100 nM and 1000 nM (sheet 'Samples')
# [2] = compound concentrations: 100 nM and 1000 nM (sheet 'Samples'), CATDS: 1
smiles,measurement,setting,value
O=C(Nc1n[nH]c2nc(-c3ccc(O)cc3)c(Br)cc12)C1CC1 [SB-725317],potency estimated from few doses,ADRBK1; [1],1950 nM
same,potency estimated from few doses,AKT2; [1],2420 nM
same,potency estimated from few doses,EIF2AK1,517 nM
same,potency estimated from few doses,GSK3A,12.9 nM
same,potency estimated from few doses,GSK3B,43.1 nM
same,potency estimated from few doses,PIM2,768 nM
same,potency estimated from few doses,PRKAG1,1610 nM
same,potency estimated from few doses,TAOK1,1840 nM
COc1ccc(O)c(C(=O)c2ccc(C(=O)O[C@@H]3CCCNC[C@H]3NC(=O)c3ccncc3)cc2)c1F.Cl [RO0480500-002],potency estimated from few doses,ADRBK1; [1],119 nM
same,potency estimated from few doses,AURKA,693 nM
same,potency estimated from few doses,CDC42BPA,413 nM
same,potency estimated from few doses,CDC42BPB,51.3 nM
same,potency estimated from few doses,CDC42BPG,630 nM
same,potency estimated from few doses,CDK6; [1],2090 nM
same,potency estimated from few doses,CDKL5,237 nM
same,potency estimated from few doses,CHEK1,26.5 nM
same,potency estimated from few doses,CSNK1G1,2260 nM
same,potency estimated from few doses,FN3KRP,764 nM
same,potency estimated from few doses,MTHFD1,1020 nM
same,potency estimated from few doses,NUAK1,16.5 nM
same,potency estimated from few doses,NUAK2,150 nM
same,potency estimated from few doses,PDXK,1410 nM
same,potency estimated from few doses,PKN1,116 nM
same,potency estimated from few doses,PKN2,241 nM
same,potency estimated from few doses,PRKAA1,485 nM
same,potency estimated from few doses,PRKACA,12.8 nM
same,potency estimated from few doses,PRKACB,21.1 nM
same,potency estimated from few doses,PRKAG1,1510 nM
same,potency estimated from few doses,PRKAG2,75 nM
same,potency estimated from few doses,PRKCA,227 nM
same,potency estimated from few doses,PRKCB,506 nM
same,potency estimated from few doses,PRKCD,25.7 nM
same,potency estimated from few doses,PRKCQ,769 nM
same,potency estimated from few doses,PRKG1,4.47 nM
same,potency estimated from few doses,PRKX;PRKY,40.2 nM
same,potency estimated from few doses,ROCK1,19.2 nM
same,potency estimated from few doses,ROCK2,19.1 nM
same,potency estimated from few doses,RPS6KA5,75 nM
same,potency estimated from few doses,RPS6KB1,38.6 nM
CCc1nc(-c2cccc(C)c2)c(-c2ccncc2)s1 [TPKI-106],potency estimated from few doses,"ADRBK1; compound concentrations: 100 nM and 1000 nM (sheet 'Samples'), CATDS: 9.0460214145081597E-2",1680 nM
same,potency estimated from few doses,"CDK6; compound concentrations: 100 nM and 1000 nM (sheet 'Samples'), CATDS: 8.6240814727830004E-2",1950 nM
same,potency estimated from few doses,CSNK1D,1230 nM
same,potency estimated from few doses,CSNK1E,1340 nM
same,potency estimated from few doses,"MAPK14; compound concentrations: 100 nM and 1000 nM (sheet 'Samples'), CATDS: 0.129413599974984",691 nM
same,potency estimated from few doses,PKN3,57.5 nM
same,potency estimated from few doses,RIPK2,349 nM
same,potency estimated from few doses,TESK2,2000 nM
same,potency estimated from few doses,TNIK,1910 nM
N#Cc1c(NC(=O)c2cccc3ccccc23)sc2c1CCCC2 [GW620972X],potency estimated from few doses,"ADRBK1; compound concentrations: 100 nM and 1000 nM (sheet 'Samples'), CATDS: 9.9298321917506205E-2",1570 nM
same,potency estimated from few doses,AKT1,1820 nM
same,potency estimated from few doses,"AKT2; compound concentrations: 100 nM and 1000 nM (sheet 'Samples'), CATDS: 0.116273813691737",1170 nM
same,potency estimated from few doses,AKT3,1610 nM
same,potency estimated from few doses,MAP2K1,1820 nM
same,potency estimated from few doses,"MAP2K2; compound concentrations: 100 nM and 1000 nM (sheet 'Samples'), CATDS: 9.7397505320664393E-2",1640 nM
same,potency estimated from few doses,MAP4K3,1420 nM
same,potency estimated from few doses,NQO1,1080 nM
same,potency estimated from few doses,RIOK2,1440 nM
same,potency estimated from few doses,"TP53RK; compound concentrations: 100 nM and 1000 nM (sheet 'Samples'), CATDS: 8.4192999566122695E-2",2270 nM
Nc1cccc(-c2ccc3c(N)n[nH]c3c2)n1 [GSK2192730A],potency estimated from few doses,ADRBK1; [2],1750 nM
O=C(Nc1cccc(-c2nn3ccccc3c2-c2ccnc(Nc3cccc(C(F)(F)F)c3)n2)c1)c1c(F)cccc1F [GSK292658A],potency estimated from few doses,"ADK; compound concentrations: 100 nM and 1000 nM (sheet 'Samples'), CATDS: 0.51902262396373799",1330 nM
same,potency estimated from few doses,COX5A,1540 nM
Cc1ccccc1-c1cc(-c2c[nH]nc2-c2ccccn2)ccn1 [GW680061X],potency estimated from few doses,ADRBK1; [1],2140 nM
same,potency estimated from few doses,CDK4,1890 nM
same,potency estimated from few doses,CDK6; [1],1960 nM
same,potency estimated from few doses,MAP2K2; [1],2250 nM
same,potency estimated from few doses,MAPK14; [1],993 nM
same,potency estimated from few doses,MAPKAPK2,470 nM
same,potency estimated from few doses,NQO2,1210 nM
same,potency estimated from few doses,PRKCZ,2260 nM
same,potency estimated from few doses,TP53RK; [1],2160 nM
CC(=O)N[C@@H](Cc1ccc(OP(=O)(O)O)cc1)C(=O)N[C@H]1CCC(=O)N2CCC[C@@H](C(=O)NCc3ccc(O)cc3)N2C1=O [RO0324381-000],potency estimated from few doses,ADK; [1],1270 nM
O=C(Nc1n[nH]c2nc(-c3ccco3)c(Br)cc12)C1CC1 [SB-739452],potency estimated from few doses,ADK; [2],1720 nM
